According to PubChem BioAssay AID2563 (Broad Institute, 2010):
The whole screen tested about 290,000 compounds, of which about 800 (0.28%) were called active.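 Rule for the calls: active = fall in fluorescence gain of 50% or more versus controls, with final raw signal at or below 3038400; inconclusive = same 50% fall but final raw signal above 3038400; inactive = fall in fluorescence gain under 50%.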 This excerpt belongs to a sample that is enriched for actives.

Biological target: CAAX prenyl protease 2 (Saccharomyces cerevisiae (strain ATCC 204508 / S288c)) (UniProt Q03530)
Sequence (Q03530 whole entry, looked up): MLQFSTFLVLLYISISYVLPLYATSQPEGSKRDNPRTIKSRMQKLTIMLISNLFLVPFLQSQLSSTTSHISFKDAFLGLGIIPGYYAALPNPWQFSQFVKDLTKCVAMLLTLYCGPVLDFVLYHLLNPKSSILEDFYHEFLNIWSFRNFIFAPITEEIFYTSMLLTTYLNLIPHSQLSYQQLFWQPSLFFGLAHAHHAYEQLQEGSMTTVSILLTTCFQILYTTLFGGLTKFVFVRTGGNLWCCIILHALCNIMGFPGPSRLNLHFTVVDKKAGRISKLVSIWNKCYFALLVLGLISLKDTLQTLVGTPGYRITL
Experiment: yeast Rce1p protease inhibitors, primary screen, biochemical, fluorescence, cell-free homogeneous (AID 2563)
Details: yeast membranes, quenched prenylated peptide cleavage fluorescence

Structure (SMILES) | outcome
CCOC(=O)c1c(C)oc2cc(Sc3ccccc3)c(O)c(O)c12 | inactive
O=C1CCCC(O)=C1N=Nc1ccc(S(=O)(=O)N2CCOCC2)cc1 | inactive
O=C1CCCC(O)=C1N=Nc1ccc2ncsc2c1 | active
COc1ccc(C(=O)N(Cc2ccccc2)c2ccc(C)cc2)cc1S(=O)(=O)N1CCOCC1 | inactive
CC1CC(C)(C)CC2(C1)NC(=O)N(CC(=O)Nc1nccs1)C2=O (centres undefined) | inactive
COc1ccc(-c2cn3ccsc3n2)cc1 | inactive
CCN(CC)S(=O)(=O)c1ccc(-c2cn3ccc(C)cc3n2)cc1 | inactive
COc1ccc(-c2cn3ccc(C)cc3n2)cc1 | active
Cc1ccc(NC(=O)COC(=O)CNC(=O)c2ccc(Cl)cc2Cl)cc1S(=O)(=O)N1CCOCC1 | inactive
C=CCc1cccc(/C=N/NC(=O)COc2ccc(-n3cnnn3)cc2)c1O | active
O=C(COc1ccc(-n2cnnn2)cc1)Nc1ccccc1Cl | inactive
C=CCc1ccccc1OCC(=O)N/N=C/c1ccccc1OCC | inactive
CC(C)CN(C(=O)Cn1c(=O)cnc2ccccc21)C1CCS(=O)(=O)C1 (centres undefined) | inactive
O=C(NCc1ccc(Cl)cc1)C(=O)NCC1CCCN1S(=O)(=O)c1cccs1 (centres undefined) | inactive
CCCCN(C(=O)CCNC(=O)NC12CC3CC(CC(C3)C1)C2)c1c(N)n(CCCC)c(=O)[nH]c1=O | inactive
CC(=O)c1ccc(NC(=O)C2CCCN2S(=O)(=O)c2cccs2)cc1 (centres undefined) | inactive
COc1ccc2c(c1)O/C(=C\c1ccccc1O)C2=O | inactive
Cc1cc(=O)[nH]c(SCc2ccc(Cl)cc2)n1 | inactive
COc1ccc(OCc2cn3c(C)cc(C)nc3n2)cc1 | inactive
Cc1cc(C)nc(SCc2cn3c(C)cc(C)nc3n2)n1 | active
Cc1ccc2nc(SCc3cn4c(C)cc(C)nc4n3)[nH]c2c1 | inactive
CCc1cccc(C)c1NC(=O)COC(=O)CNC(=O)c1cccs1 | inactive
CCN(CC(=O)Nc1c(F)cccc1F)C(=O)c1ccc(S(=O)(=O)N2CCCCC2)cc1 | inactive
Cc1ccc(S(=O)(=O)N2CCCCC2)cc1C(=O)N(C)CC(=O)Nc1cccc(F)c1 | inactive
O=C(Nc1ccc(F)c([N+](=O)[O-])c1)C1CCCO1 (centres undefined) | inactive
Cc1ccc(C2CC(c3cccc(NS(C)(=O)=O)c3)=NN2S(C)(=O)=O)cc1 (centres undefined) | inactive
CS(=O)(=O)Nc1cccc(C2=NN(S(=O)(=O)c3ccccc3)C(c3cccs3)C2)c1 (centres undefined) | inactive
CS(=O)(=O)Nc1ccc(C2=NN(S(C)(=O)=O)C(c3cccs3)C2)cc1 (centres undefined) | active
Cc1ccc(CN2CCN(c3ccccc3Cl)CC2)o1 | inactive
